Compound activity as filed in PubChem.
ssDAF-12 act = S. stercoralis DAF-12 nuclear receptor activators, primary screen, cell-based, luminescence, HEK293, GRIP1 co-expression, lit1-tk-luc; HEK293 ssDAF-12/GRIP1 lit1-tk-luc reporter; % of 3 µM dafachronic acid response; Nuclear hormone receptor DAF-12 (Strongyloides stercoralis); 370,000 compounds, 1% hits; activation, % at 6.8 µM;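 active = activation above the mean over all tested compounds plus 3 SD, cut at about 0.9% in these data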;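 also: 0% = DMSO-only wells and 100% = 3 µM delta7-dafachronic acid wells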
hgDAF-12 ag = H. glycines DAF-12 receptor agonists, primary screen, cell-based, luminescence, HEK293, GAL4 fusion, UAS-luciferase; Nuclear hormone receptor DAF-12 (Heterodera glycines), GAL4 fusion; HEK293 GAL4-hgDAF12 UAS-luciferase reporter, agonist luminescence; normalized to butyrate control; activation, % at 6.8 µM; 370,000 compounds, 1.8% hits;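 active = activation above a cutoff set at the mean of all screened compounds plus 3 SD, cut at about 10% in these data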;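 also: 0% = DMSO wells and 100% = sodium butyrate wells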
DAX1 inh-1 = DAX1 (NR0B1) inhibitors, primary screen, cell-based, HEK293, Gal4-DAX1, luciferase luminescence; Nuclear receptor subfamily 0 group B member 1 (Homo sapiens), P51843; HEK293 Gal4-DAX1 luciferase reporter; inhibition, % at 6.75 µM; 340,000 compounds, 0.99% hits; AID 504766, 2011;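 active = inhibition above the mean over all tested compounds plus 3 SD, cut at about 4.2% in these data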;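 also: 0% = DAX1-transfected cells with DMSO and 100% = empty-vector control cells with DMSO; inhibition shows as a rise in luminescence from relieved DAX1 repression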
Target sequence (P51843 207-470 limits assumed): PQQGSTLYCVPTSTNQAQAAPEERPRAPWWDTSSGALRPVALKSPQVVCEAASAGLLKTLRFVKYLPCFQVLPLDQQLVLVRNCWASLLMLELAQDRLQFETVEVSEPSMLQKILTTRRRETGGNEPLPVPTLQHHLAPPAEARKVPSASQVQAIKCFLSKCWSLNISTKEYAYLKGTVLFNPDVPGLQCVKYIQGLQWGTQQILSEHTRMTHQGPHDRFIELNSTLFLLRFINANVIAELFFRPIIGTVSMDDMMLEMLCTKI
DAX1 inh-2 = DAX1 (NR0B1) inhibitors on StAR promoter, primary screen, cell-based, luminescence, SF-1 (NR5A1), full-length DAX-1 | HEK293T StAR-luciferase reporter, SF-1/DAX-1 repression relief | inhibition, % at 6.8 µM | 370,000 compounds, 1.1% hits | AID 652010, 2013;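 active = inhibition above the mean over all tested compounds plus 3 SD, cut at about 3.6% in these data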;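 also: 0% = DAX-1 cells with DMSO and 100% = cells lacking DAX-1 with DMSO; higher inhibition means more luminescence from relief of DAX-1 repression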
hcDAF12 agonist = H. contortus DAF-12 nuclear receptor activators, primary screen, cell-based, luminescence, HEK293, lit1-tk-luc reporter. HEK293 hcDAF-12 lit1-tk-luc reporter; 0% DMSO, 100% Δ7-dafachronic acid. activation, % at 6.8 µM. 370,000 compounds, 1.4% hits. AID 652067, 2013;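 active = activation above the mean of all tested compounds plus 3 SD, cut at about 5.5% in these data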;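 also: 100% = response to 3 µM Δ7-dafachronic acid high control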
DAX1 conf = DAX1 (NR0B1) inhibitors relieving SF-1 repression, confirmation, cell-based, luminescence, HEK293T, full-length DAX-1, SF-1 activated StAR promoter | HEK293T StAR-promoter luciferase reporter, SF-1/DAX-1 repression | shares compounds with DAX1 inh-2 | inhibition, % at 6.8 µM | 2,400 compounds, 87% hits | AID 652134, 2013;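 active = inhibition above the average of every tested compound plus 3 SD, cut at about 3.8% in these data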;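 also: 0% = DAX-1 cells with DMSO and 100% = no DAX-1 control cells with DMSO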
SF1 mutant ctr = StAR reporter signal changes without DAX1, counter-screen for DAX1 inhibitor project, cell-based, luminescence, AF-2 mutant SF-1, transactivation; shares compounds with DAX1 inh-2; HEK293 StAR-luciferase, SF-1 AF2 mutant; inhibition, % at 6.8 µM; 2,400 compounds, 78% hits; AID 652136, 2013;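 active = inhibition above the mean of all tested compounds plus 3 SD, cut at about 3% in these data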;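 also: 0% = DAX-1 transfected cells with DMSO and 100% = cells without DAX-1 with DMSO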
Starred values were filed as active, the others as inactive; · = no result given. In the library only some 4.1% were active in any assay of this set; here they are far more common.

SMILES	ssDAF-12 act	hgDAF-12 ag	DAX1 inh-1	DAX1 inh-2	hcDAF12 agonist	DAX1 conf	SF1 mutant ctr
CCOC(=O)Cc1csc(NS(=O)(=O)c2cccc([N+](=O)[O-])c2)n1	-1.3	-0.4	0.1	0.2	1.1	·	·
CC(C)(c1ccccc1)c1ccc(OCc2ccc(C(=O)O)o2)cc1	0.4	9.4	2.4	11.1*	4.0	5.3*	4.9*
COC(=O)CSc1nnc(NC(=O)c2ccc3c(c2)OCO3)s1	-0.2	7.1	0.1	4.7*	3.2	8.7*	3.5*
COCCCN1C(=O)[C@H](CC(=O)NCc2cccc(C(F)(F)F)c2)[C@]2(C(=O)OC)CCCCC=C12	-1.5	-0.4	·	-0.7	-1.5	·	·
C[C@H]1[C@@H](OC(=O)NCc2ccc(Cl)cc2)CC[C@@]23CCCN2C(=O)CCC[C@@H]13	-0.6	-1.4	·	·	-0.3	·	·
Cc1ccc(-n2nc3c(c2NC(=O)c2ccccc2)CS(=O)(=O)C3)cc1C	-0.6	2.2	1.4	0.3	-0.9	·	·
O=C(NC1CCCCC1)C(=O)c1c[nH]c2ccccc12	-0.6	10.3	2.3	6.5*	2.2	8.5*	5.5*
Cc1c(C(=O)Nc2ccccn2)sc2nc3n(c(=O)c12)CCC3	-0.4	6.5	0.9	8.8*	4.5	9.8*	6.1*
CCOc1ccc2nc(NC(=O)CS(=O)(=O)c3ccccc3)sc2c1	-0.8	4.2	0.7	0.6	0.0	·	·
O=[N+]([O-])c1ccc(Cc2nnc(-c3ccc(F)cc3)o2)cc1	0.0	9.4	2.2	1.0	4.5	·	·
O=C(NCCCN1CCc2ccccc2C1)C1CCN(S(=O)(=O)N2CCC3(CC2)OCCO3)CC1	-1.4	-1.1	0.7	0.5	-0.7	·	·
CC(C)C[C@@H](CN1CCCC1CN1C(=S)NC[C@@H]1Cc1ccc(O)cc1)N1C[C@H](Cc2ccc(O)cc2)N(CC2CCCCCC2)C1=S (stereo partly specified)	-1.6	3.4	-1.4	6.3*	-0.3	1.0	1.1
COc1ccc(C)c2sc(N(CCCN(C)C)C(=O)c3ccc(S(=O)(=O)N4CCc5ccccc5C4)cc3)nc12	-0.9	3.9	0.8	5.2*	0.8	-1.0	-2.0
COc1ccc(S[C@]2(C(=O)N(C)C)CC(=O)N(C(=O)CCc3ccccc3)[C@@H]2c2ccc(OC)cc2)cc1	-0.8	-1.9	·	-0.5	-0.1	·	·
COc1ccc([C@H]2Cc3cccc(O)c3C(=O)O2)cc1O	-0.5	3.3	2.2	-0.6	3.4	·	·
Cc1ccc(-c2c(C)sc(=NC(=O)c3ccco3)n2C)cc1	-0.1	8.8	0.8	5.2*	2.3	6.8*	3.0*
CCCCCCn1cc(CN2CC(N3CCN(C)CC3)CS2(=O)=O)nn1 (stereo unspecified)	-0.4	1.3	·	2.5	1.2	·	·
Cc1ccc2c(Cl)c(C(=O)NC3CC3)sc2c1	-0.3	6.3	1.9	5.9*	0.5	4.4*	2.0
Cc1ccc(NC(=O)c2sccc2C)nc1	0.9	10.8*	2.1	9.7*	4.7	9.2*	7.2*
O=C(CCc1ccccc1)N[C@H]1[C@H](O)CCC[C@]12C(=O)N(Cc1ccccc1)c1ccccc12	-0.9	3.6	·	-0.1	-0.2	·	·
O=C(NCCc1c[nH]c2ccccc12)OCc1cn(Cc2c(F)cccc2F)nn1	-1.1	0.9	·	-0.4	-2.6	·	·
CC(C)C[C@@H](CN1CCC[C@@H]1CN1C(=S)NC[C@@H]1Cc1ccc(O)cc1)N1C[C@H](Cc2ccc(O)cc2)N(CCc2ccccc2)C1=S	-1.7	-1.0	·	4.7*	0.2	-0.7	1.1
O=C(NC(=O)c1ccccc1)Nc1ccc(Cl)cn1	-0.1	8.9	1.0	7.9*	3.6	14.2*	7.3*
O=c1c2cc(N3CCOCC3)ccc2[nH]c(=S)n1CCCN1CCCCCC1	-0.2	0.7	0.9	1.7	-0.6	·	·
